Laboratory results published in PubChem BioAssay (NCATS).
Results filed as inconclusive are left out. A call without a number means that no potency is given here. Calls of active or inactive are those of the source. Calls come from the whole dose curve; as a rule, active = well fitted inhibition curve with a large enough effect; inconclusive = small, poorly fitted or top-dose-only effect; inactive = no such curve, though single readings can be large or run the other way.

target: Retinaldehyde dehydrogenase 3 (Homo sapiens) (UniProt P47895); test: qHTS for Inhibitors of the Aldehyde Dehydrogenase Family (ALDH1A3) Primary screen (AID 2061315); details: ALDH inhibition qHTS; series mostly up to 56 µM

| SMILES | Potency |
| --- | --- |
| Cc1cc(C)n2ncc(C(=O)Nc3ccccc3)c2n1 | inactive |
| COc1cc(O)c([C@H](CC(=O)N2CC(C)CC(C)C2)c2ccc3c(c2)OCO3)c(OC)c1 (stereo partly drawn) | inactive |
| COc1ccc(CC(NC(C)=O)C(=O)O)cc1 (stereo not drawn) | inactive |
| Cc1csc(CNc2ncnc3ccc(-c4ccc(CO)o4)cc23)n1 | inactive |
| Cc1cc(/C=C/C#N)cc(C)c1Nc1nc(Nc2ccc3n[nH]nc3c2)c2[nH]cnc2n1 | inactive |
| O=C1CCc2cc(S(=O)(=O)Nc3ccccn3)ccc2N1 | inactive |
| CCC/C=C/c1cc2c(C=O)c(O)c(CC=C(C)C)cc2o1 | inactive |
| COc1cc(-c2ccc3ncnc(NCc4cccs4)c3c2)cc(OC)c1OC | inactive |
| O=C(NCc1nnc(C(=O)Nc2ccc(C(F)(F)F)cc2Cl)o1)c1ccccc1 | inactive |
| O=c1c2ccccc2nc2sc(NCc3ccccc3)nn12 | inactive |
| CN(C)c1cccc(-c2ncnc(N3CCC(C(N)=O)CC3)n2)c1 | inactive |
| COc1cc(C(N)=O)nc(-c2ccccn2)c1O | inactive |
| O=C1CCCC2=C1C(c1ccn[nH]1)N=C(Nc1nc3ccccc3o1)N2 (stereo not drawn) | inactive |
| CN1CCN(c2cccc(Nc3nn4c(=O)c5ccc(C(F)(F)F)cc5nc4s3)c2)CC1 | inactive |
| CC(=O)NC(c1ccco1)c1cc(Cl)c2ccc(N(C)C)nc2c1O (stereo not drawn) | inactive |
| Cc1ccc(NS(=O)(=O)c2cc3c(cc2-c2ccccc2)NC(=O)CO3)cc1C | inactive |
| Cc1ccc(NS(=O)(=O)c2cc3c(cc2C)NC(=O)CO3)cc1C | inactive |
| Cc1ccnc(NC(=S)N2CCN(c3cccc(C(F)(F)F)c3)CC2)n1 | inactive |
